Test results reported in PubChem BioAssay AID1159580 (chemical genetic matrix, 2015).
Hit rate of the full screen: of about 5,500 compounds, about 2,000 (36%) were called active. Another 18% or so got no clear call; they are omitted. Cut-off read from the data, not from the text of the source: active = normalized growth mostly below about 0.91 (no sharp cut-off); inconclusive = no clear call, values can overlap the other calls; inactive = mostly above about 0.92. The list shows a part of the results.

Experiment: chemical genetic growth profiling, strain panel (AID 1159580);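 note: tested at 20 µM; growth read once vehicle control cultures reached saturation at 30 °C; 1 = growth at the plate median or of vehicle wells; lower values mean less growth of the strain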
Conditions: growth OD
[1] = S. cerevisiae deletion strains, locus YDL101C, strain DUN1, hits give low values
[2] = S. cerevisiae deletion strains, locus YHR030C, strain SLT2, hits give low values

Measured: normalized growth

COc1ccc(CCNC(=S)Nc2cccc(C(F)(F)F)c2)cc1OC
inactive: S. cerevisiae deletion strains, locus YAL013W, strain DEP1, hits give low values 0.997 | S. cerevisiae deletion strains, locus YBR229C, strain ROT2, hits give low values 0.995 | [1] 0.999 | S. cerevisiae deletion strains, locus YDR150W, strain NUM1, hits give low values 0.957 | S. cerevisiae deletion strains, locus YEL061C, strain CIN8, hits give low values 1.02 | S. cerevisiae deletion strains, locus YGR078C, strain PAC10, hits give low values 0.971 | [2] 0.9 | S. cerevisiae deletion strains, locus YHR087W, strain rtc3, hits give low values 1.03 | S. cerevisiae deletion strains, locus YJL187C, strain SWE1, hits give low values 1.01 | S. cerevisiae deletion strains, locus YJR043C, strain POL32, hits give low values 0.968 | S. cerevisiae deletion strains, locus YJR075W, strain HOC1, hits give low values 0.981 | S. cerevisiae deletion strains, locus YLR039C, strain RIC1, hits give low values 0.837 | S. cerevisiae deletion strains, locus YLR058C, strain SHM2 (second series), hits give low values 1.01 | S. cerevisiae deletion strains, locus YLR085C, strain ARP6, hits give low values 0.962 | S. cerevisiae deletion strains, locus YLR262C, strain YPT6, hits give low values 0.831 | S. cerevisiae deletion strains, locus YML094W, strain GIM5, hits give low values 0.968 | S. cerevisiae deletion strains, locus YMR219W, strain ESC1, hits give low values 1 | S. cerevisiae deletion strains, locus YMR263W, strain SAP30, hits give low values 0.981 | S. cerevisiae deletion strains, locus YNL128W, strain TEP1, hits give low values 0.987 | S. cerevisiae deletion strains, locus YNL153C, strain GIM3, hits give low values 0.969 | S. cerevisiae deletion strains, locus YNL298W, strain CLA4 (second series), hits give low values 1 | S. cerevisiae deletion strains, locus YNL322C, strain KRE1, hits give low values 0.996 | S. cerevisiae deletion strains, locus YNR030W, strain Alg12, hits give low values 1 | S. cerevisiae deletion strains, locus YOL006C, strain TOP1, hits give low values 0.964 | S. cerevisiae deletion strains, locus YPL055C, strain LGE1, hits give low values 1 | S. cerevisiae deletion strains, locus YPL241C, strain CIN2, hits give low values 0.969 | S. cerevisiae deletion strains, locus YPR135W, strain CTF4, hits give low values 0.895 | S. cerevisiae strains, strain wild type, hits give low values 0.982

O=C(NC(=S)Nc1cccc(C(F)(F)F)c1)c1ccc2nonc2c1
inactive: S. cerevisiae deletion strains, locus YAR019C, strain CDC15, hits give low values 0.956 | S. cerevisiae deletion strains, locus YBL105C, strain PKC1, hits give low values 0.968 | S. cerevisiae deletion strains, locus YBR135W, strain CKS1, hits give low values 0.93 | S. cerevisiae deletion strains, locus YBR136W, strain MEC1, hits give low values 0.952 | S. cerevisiae deletion strains, locus YBR160W, strain CDC28, hits give low values 0.96 | S. cerevisiae deletion strains, locus YDL017W, strain CDC7, hits give low values 0.96 | S. cerevisiae deletion strains, locus YDL028C, strain MPS1, hits give low values 0.952 | [1] 0.957 | S. cerevisiae deletion strains, locus YDL108W, strain KIN28, hits give low values 0.957 | S. cerevisiae deletion strains, locus YDL132W, strain cdc53, hits give low values 0.967 | S. cerevisiae deletion strains, locus YDL214C, strain PRR2, hits give low values 0.973 | S. cerevisiae deletion strains, locus YDR052C, strain DBF4, hits give low values 0.978 | S. cerevisiae deletion strains, locus YDR054C, strain cdc34, hits give low values 0.94 | S. cerevisiae deletion strains, locus YDR226W, strain ADK1, hits give low values 0.957 | S. cerevisiae deletion strains, locus YDR477W, strain SNF1, hits give low values 0.896 | S. cerevisiae deletion strains, locus YER123W, strain YCK3, hits give low values 0.971 | S. cerevisiae deletion strains, locus YER133W, strain GLC7, hits give low values 0.95 | S. cerevisiae deletion strains, locus YFL009W, strain cdc4, hits give low values 0.944 | S. cerevisiae deletion strains, locus YFL029C, strain CAK1, hits give low values 0.961 | S. cerevisiae deletion strains, locus YFR003C, strain YPI1, hits give low values 0.96 | S. cerevisiae deletion strains, locus YFR019W, strain FAB1, hits give low values 1 | S. cerevisiae deletion strains, locus YFR028C, strain CDC14, hits give low values 0.944 | S. cerevisiae deletion strains, locus YGR040W, strain KSS1, hits give low values 0.907 | S. cerevisiae deletion strains, locus YGR052W, strain FMP48, hits give low values 1.04 | S. cerevisiae deletion strains, locus YGR092W, strain DBF2, hits give low values 0.989 | S. cerevisiae deletion strains, locus YHR079C, strain IRE1, hits give low values 0.949 | S. cerevisiae deletion strains, locus YHR082C, strain KSP1, hits give low values 0.912 | S. cerevisiae deletion strains, locus YHR205W, strain SCH9, hits give low values 0.907 | S. cerevisiae deletion strains, locus YIL147C, strain SLN1, hits give low values 0.952 | S. cerevisiae deletion strains, locus YJL095W, strain BCK1, hits give low values 0.778 | S. cerevisiae deletion strains, locus YJL128C, strain PBS2, hits give low values 0.978 | S. cerevisiae deletion strains, locus YJL157C, strain FAR1, hits give low values 0.974 | S. cerevisiae deletion strains, locus YJR016C, strain ILV3, hits give low values 0.93 | S. cerevisiae deletion strains, locus YJR066W, strain TOR1 (second series), hits give low values 0.938 | S. cerevisiae deletion strains, locus YJR066W, strain TOR1, hits give low values 0.838 | S. cerevisiae deletion strains, locus YKL048C, strain ELM1, hits give low values 0.968 | S. cerevisiae deletion strains, locus YKL067W, strain YNK1, hits give low values 0.979 | S. cerevisiae deletion strains, locus YKL101W, strain HSL1, hits give low values 0.956 | S. cerevisiae deletion strains, locus YKL193C, strain SDS22, hits give low values 0.953 | S. cerevisiae deletion strains, locus YKL203C, strain TOR2, hits give low values 0.972 | S. cerevisiae deletion strains, locus YLR133W, strain CKI1, hits give low values 0.966 | S. cerevisiae deletion strains, locus YLR403W, strain SFP1, hits give low values 0.968 | S. cerevisiae deletion strains, locus YML070W, strain DAK1, hits give low values 0.953 | S. cerevisiae deletion strains, locus YMR001C, strain CDC5, hits give low values 0.957 | S. cerevisiae deletion strains, locus YMR205C, strain PFK2 (second series), hits give low values 0.959 | S. cerevisiae deletion strains, locus YMR277W, strain FCP1, hits give low values 0.953 | S. cerevisiae deletion strains, locus YNL006W, strain LST8, hits give low values 0.961 | S. cerevisiae deletion strains, locus YNL020C, strain ARK1, hits give low values 0.962 | S. cerevisiae deletion strains, locus YNL161W, strain CBK1, hits give low values 0.954 | S. cerevisiae deletion strains, locus YNL183C, strain NPR1, hits give low values 0.852 | S. cerevisiae deletion strains, locus YNL207W, strain RIO2, hits give low values 0.962 | S. cerevisiae deletion strains, locus YNL222W, strain SSU72, hits give low values 0.947 | S. cerevisiae deletion strains, locus YNL307C, strain MCK1 (second series), hits give low values 0.974 | S. cerevisiae deletion strains, locus YOL078W, strain AVO1, hits give low values 0.953 | S. cerevisiae deletion strains, locus YOL136C, strain PFK27, hits give low values 0.991 | S. cerevisiae deletion strains, locus YOR061W, strain CKA2, hits give low values 0.967 | S. cerevisiae deletion strains, locus YOR119C, strain RIO1, hits give low values 1.02 | S. cerevisiae deletion strains, locus YOR231W, strain MKK1, hits give low values 0.863 | S. cerevisiae deletion strains, locus YOR329C, strain SCD5, hits give low values 0.969 | S. cerevisiae deletion strains, locus YPL031C, strain PHO85, hits give low values 0.912 | S. cerevisiae deletion strains, locus YPL153C, strain RAD53, hits give low values 0.905 | S. cerevisiae deletion strains, locus YPL204W, strain HRR25, hits give low values 0.936 | S. cerevisiae deletion strains, locus YPL209C, strain IPL1, hits give low values 0.945 | S. cerevisiae deletion strains, locus YPR025C, strain CCL1, hits give low values 0.951 | S. cerevisiae deletion strains, locus YPR106W, strain ISR1, hits give low values 0.973 | S. cerevisiae deletion strains, locus YPR111W, strain DBF20, hits give low values 0.936 | S. cerevisiae deletion strains, strain NNK1, hits give low values 0.954 | S. cerevisiae deletion strains, strain TSCII, hits give low values 0.939
active: [2] 0.774 | S. cerevisiae deletion strains, locus YLR113W, strain HOG1, hits give low values 0.713 | S. cerevisiae deletion strains, locus YPL256C, strain CLN2, hits give low values 0.831
